# Experimental data from paper PMC7862700, “An all-to-all approach to the identification of sequence-specific readers for epigenetic DNA modifications on cytosine”.
# How the values were obtained:
# Assay in all cases: DAPPL (digital affinity profiling via proximity ligation, sequencing); 10 mM Tris-HCl pH 7.5, 50 mM NaCl, 1 mM DTT, 4% glycerol, room temperature, 30 min; GST-TFs on glutathione beads, 16-mer random dsDNA library, 0.1% formaldehyde crosslink after washing; high values mean tight binding
# Conditions in all cases: protein: recombinant; tags: N-terminal GST; dsDNA, one strand shown
# FLI1 = target: T1, FLI1 (Homo sapiens, UniProt Q01543 1-452)
# T1 sequence: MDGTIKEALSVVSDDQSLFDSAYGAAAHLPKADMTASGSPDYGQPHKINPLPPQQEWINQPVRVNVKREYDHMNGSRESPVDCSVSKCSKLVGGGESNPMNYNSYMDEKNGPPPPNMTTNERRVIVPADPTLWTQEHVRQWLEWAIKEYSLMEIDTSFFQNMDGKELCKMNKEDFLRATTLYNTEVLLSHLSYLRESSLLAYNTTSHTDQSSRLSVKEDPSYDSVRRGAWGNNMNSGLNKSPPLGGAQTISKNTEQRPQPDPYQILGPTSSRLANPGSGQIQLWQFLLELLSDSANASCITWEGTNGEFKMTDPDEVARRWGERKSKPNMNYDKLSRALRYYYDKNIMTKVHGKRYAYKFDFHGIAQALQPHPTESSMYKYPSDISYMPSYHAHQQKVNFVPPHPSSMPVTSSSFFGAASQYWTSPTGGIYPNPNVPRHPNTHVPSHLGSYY
# In short: (§1)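 After expression in yeast as GST fusions, human transcription factors were bound to glutathione beads, DNA-barcoded and mixed with a tag-only sample. The pools were incubated with 200 nmole of a 16-mer random double-stranded DNA library in Tris/NaCl/DTT/glycerol buffer (30 min, room temperature), washed and crosslinked with 0.1% formaldehyde. Proximity ligation with BsaI/T4 ligase ran for 1 h at 37 °C, before PCR amplification and sequencing on an Illumina NextSeq500. Binding signal is a hexamer's read frequency for a factor divided by its frequency for the tag-only sample.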
# ELK1 = target: T2, ELK1 (Homo sapiens, UniProt P19419 1-428)
# T2 sequence: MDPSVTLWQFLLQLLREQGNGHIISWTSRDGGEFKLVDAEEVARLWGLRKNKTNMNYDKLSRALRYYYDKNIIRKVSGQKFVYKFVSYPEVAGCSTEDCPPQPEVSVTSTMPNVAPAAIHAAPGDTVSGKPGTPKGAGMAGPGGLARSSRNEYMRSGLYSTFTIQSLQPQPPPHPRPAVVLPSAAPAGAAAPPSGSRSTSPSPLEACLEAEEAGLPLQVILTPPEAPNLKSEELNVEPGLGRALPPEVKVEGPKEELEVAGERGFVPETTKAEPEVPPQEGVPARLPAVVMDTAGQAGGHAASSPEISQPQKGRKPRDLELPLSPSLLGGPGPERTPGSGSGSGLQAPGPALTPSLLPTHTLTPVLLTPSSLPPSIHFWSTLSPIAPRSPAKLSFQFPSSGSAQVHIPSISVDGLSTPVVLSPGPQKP
# In short: as §1
# GABPA = target: T3, GABPA (Homo sapiens, UniProt Q06546 1-454)
# T3 sequence: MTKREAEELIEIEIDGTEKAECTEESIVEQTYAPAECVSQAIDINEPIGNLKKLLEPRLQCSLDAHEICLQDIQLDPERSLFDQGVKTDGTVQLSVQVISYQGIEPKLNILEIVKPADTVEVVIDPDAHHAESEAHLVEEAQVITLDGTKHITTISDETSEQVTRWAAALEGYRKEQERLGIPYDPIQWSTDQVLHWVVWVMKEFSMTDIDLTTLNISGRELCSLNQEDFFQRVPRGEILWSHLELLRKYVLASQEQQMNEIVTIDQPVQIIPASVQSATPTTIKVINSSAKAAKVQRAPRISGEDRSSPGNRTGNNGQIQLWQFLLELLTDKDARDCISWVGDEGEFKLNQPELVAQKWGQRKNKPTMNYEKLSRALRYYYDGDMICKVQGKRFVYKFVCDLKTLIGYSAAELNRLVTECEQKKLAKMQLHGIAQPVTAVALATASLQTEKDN
# In short: as §1
# ERG = target: T4, ERG (Homo sapiens, UniProt P11308 1-479)
# T4 sequence: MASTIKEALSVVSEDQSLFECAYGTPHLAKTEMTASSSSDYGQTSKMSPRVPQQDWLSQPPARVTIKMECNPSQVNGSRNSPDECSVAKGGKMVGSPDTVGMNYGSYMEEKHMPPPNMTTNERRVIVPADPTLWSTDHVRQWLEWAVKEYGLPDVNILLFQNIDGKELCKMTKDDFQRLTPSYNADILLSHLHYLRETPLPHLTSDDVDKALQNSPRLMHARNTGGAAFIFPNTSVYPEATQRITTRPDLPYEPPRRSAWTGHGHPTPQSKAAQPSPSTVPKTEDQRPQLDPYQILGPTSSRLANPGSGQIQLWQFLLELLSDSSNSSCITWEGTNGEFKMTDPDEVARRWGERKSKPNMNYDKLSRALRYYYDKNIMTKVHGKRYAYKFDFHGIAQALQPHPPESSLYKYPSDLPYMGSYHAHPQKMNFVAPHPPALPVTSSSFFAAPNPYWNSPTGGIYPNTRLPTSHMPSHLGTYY
# In short: as §1
# ELF1 = ELF1 (Homo sapiens, UniProt P32519 1-619)
# In short: as §1
# EHF = target: T5, EHF (Homo sapiens, UniProt Q9NZC4 1-300)
# T5 sequence: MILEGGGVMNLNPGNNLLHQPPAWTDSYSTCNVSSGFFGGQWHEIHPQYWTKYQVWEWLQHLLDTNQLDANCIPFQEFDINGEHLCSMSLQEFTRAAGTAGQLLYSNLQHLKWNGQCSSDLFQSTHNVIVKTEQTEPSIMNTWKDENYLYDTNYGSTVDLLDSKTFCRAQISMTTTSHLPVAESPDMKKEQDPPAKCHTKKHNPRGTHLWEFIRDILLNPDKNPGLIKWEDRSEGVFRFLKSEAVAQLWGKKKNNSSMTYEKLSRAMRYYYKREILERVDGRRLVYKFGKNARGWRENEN
# In short: as §1
# SPI1 = SPI1 (Homo sapiens, UniProt P17947 1-270)
# In short: as §1
# SPIB = SPIB (Homo sapiens, UniProt Q01892 1-262)
# In short: as §1
# ELK3 = target: T6, ELK3 (Homo sapiens, UniProt P41970 1-407)
# T6 sequence: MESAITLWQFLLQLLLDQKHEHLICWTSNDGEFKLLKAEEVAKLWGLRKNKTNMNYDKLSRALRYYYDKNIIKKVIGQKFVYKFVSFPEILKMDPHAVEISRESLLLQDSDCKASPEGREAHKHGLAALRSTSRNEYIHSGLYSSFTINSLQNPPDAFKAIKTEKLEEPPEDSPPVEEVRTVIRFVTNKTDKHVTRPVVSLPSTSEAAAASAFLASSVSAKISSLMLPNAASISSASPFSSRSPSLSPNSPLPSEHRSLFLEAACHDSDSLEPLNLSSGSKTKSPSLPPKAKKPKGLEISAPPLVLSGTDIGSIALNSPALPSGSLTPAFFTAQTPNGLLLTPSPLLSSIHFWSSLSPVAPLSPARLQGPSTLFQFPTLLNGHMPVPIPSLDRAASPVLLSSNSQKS
# In short: as §1
# FEV = target: T7, FEV (Homo sapiens, UniProt Q99581 1-238)
# T7 sequence: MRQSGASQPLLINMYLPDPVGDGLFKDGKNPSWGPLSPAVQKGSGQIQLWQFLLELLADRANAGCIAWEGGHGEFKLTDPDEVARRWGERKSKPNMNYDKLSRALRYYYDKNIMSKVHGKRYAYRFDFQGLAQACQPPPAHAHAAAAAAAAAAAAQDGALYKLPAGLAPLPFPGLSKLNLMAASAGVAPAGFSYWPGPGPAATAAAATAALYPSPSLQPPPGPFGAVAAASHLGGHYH
# In short: as §1
# ETV5 = ETV5 (Homo sapiens, UniProt P41161 1-510)
# In short: as §1
# SPIC = target: T8, SPIC (Homo sapiens, UniProt Q8N5J4 1-248)
# T8 sequence: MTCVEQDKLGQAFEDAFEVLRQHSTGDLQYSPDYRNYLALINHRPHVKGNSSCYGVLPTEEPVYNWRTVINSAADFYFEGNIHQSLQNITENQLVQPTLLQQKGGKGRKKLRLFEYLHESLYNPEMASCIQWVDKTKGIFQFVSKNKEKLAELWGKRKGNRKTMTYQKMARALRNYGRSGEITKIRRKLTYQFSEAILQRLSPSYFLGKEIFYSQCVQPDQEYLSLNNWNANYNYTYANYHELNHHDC
# In short: as §1
# ELF4 = ELF4 (Homo sapiens, UniProt Q99607 1-663)
# In short: as §1
# ELK4 = target: T9, ELK4 (Homo sapiens, UniProt P28324-2 1-405)
# T9 sequence: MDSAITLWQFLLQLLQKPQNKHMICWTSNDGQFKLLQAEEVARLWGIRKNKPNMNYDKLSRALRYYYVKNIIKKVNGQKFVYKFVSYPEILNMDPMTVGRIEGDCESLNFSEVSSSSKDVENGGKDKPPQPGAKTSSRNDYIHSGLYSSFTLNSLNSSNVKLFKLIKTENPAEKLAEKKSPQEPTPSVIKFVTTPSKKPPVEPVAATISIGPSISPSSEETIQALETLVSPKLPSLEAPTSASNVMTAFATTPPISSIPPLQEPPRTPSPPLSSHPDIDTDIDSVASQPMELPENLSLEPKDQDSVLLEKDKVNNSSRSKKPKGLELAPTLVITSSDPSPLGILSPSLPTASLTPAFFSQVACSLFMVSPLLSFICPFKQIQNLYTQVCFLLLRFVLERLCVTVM
# In short: as §1
# ETV2 = target: T10, ETV2 (Homo sapiens, UniProt O00321 1-342)
# T10 sequence: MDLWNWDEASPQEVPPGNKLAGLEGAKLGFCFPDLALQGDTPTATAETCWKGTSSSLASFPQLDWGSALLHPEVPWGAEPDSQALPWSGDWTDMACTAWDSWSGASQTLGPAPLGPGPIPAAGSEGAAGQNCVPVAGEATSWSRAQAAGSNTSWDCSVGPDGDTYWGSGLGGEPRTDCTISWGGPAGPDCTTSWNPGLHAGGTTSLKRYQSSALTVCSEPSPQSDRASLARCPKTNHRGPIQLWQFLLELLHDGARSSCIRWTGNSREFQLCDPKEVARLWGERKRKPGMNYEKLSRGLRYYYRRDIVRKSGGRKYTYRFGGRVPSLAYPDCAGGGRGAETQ
# In short: as §1
# ELF3 = target: T11, ELF3 (Homo sapiens, UniProt P78545 1-371)
# T11 sequence: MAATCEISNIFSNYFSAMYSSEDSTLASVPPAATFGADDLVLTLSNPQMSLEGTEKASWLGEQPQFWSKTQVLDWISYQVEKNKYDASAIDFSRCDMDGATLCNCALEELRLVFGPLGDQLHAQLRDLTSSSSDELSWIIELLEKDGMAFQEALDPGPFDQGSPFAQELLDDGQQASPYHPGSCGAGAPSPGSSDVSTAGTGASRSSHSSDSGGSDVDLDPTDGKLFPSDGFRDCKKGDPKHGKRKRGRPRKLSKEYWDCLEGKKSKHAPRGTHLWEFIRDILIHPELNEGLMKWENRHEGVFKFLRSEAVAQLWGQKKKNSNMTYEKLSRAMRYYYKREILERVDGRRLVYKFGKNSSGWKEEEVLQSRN
# In short: as §1
# ETV1 = ETV1 (Homo sapiens, UniProt P50549 1-477)
# In short: as §1
# ELF1, sequence (P32519 whole entry): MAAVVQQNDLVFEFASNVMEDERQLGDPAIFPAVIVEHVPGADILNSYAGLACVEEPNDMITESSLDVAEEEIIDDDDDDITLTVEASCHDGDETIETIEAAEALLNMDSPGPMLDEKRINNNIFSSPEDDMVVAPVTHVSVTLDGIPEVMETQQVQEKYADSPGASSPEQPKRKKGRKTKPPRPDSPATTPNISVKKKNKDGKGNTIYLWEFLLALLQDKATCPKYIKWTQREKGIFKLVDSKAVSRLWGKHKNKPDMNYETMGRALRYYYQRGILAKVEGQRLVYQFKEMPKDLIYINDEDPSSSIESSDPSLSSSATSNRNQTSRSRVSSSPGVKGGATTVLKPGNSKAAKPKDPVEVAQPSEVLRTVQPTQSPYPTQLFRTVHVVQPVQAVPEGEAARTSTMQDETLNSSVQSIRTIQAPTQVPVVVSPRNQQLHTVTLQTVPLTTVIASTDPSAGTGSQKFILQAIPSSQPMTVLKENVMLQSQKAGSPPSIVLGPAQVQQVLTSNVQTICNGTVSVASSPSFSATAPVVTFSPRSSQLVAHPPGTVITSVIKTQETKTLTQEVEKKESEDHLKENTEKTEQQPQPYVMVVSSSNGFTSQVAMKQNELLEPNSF
# ELF4, sequence (Q99607 whole entry): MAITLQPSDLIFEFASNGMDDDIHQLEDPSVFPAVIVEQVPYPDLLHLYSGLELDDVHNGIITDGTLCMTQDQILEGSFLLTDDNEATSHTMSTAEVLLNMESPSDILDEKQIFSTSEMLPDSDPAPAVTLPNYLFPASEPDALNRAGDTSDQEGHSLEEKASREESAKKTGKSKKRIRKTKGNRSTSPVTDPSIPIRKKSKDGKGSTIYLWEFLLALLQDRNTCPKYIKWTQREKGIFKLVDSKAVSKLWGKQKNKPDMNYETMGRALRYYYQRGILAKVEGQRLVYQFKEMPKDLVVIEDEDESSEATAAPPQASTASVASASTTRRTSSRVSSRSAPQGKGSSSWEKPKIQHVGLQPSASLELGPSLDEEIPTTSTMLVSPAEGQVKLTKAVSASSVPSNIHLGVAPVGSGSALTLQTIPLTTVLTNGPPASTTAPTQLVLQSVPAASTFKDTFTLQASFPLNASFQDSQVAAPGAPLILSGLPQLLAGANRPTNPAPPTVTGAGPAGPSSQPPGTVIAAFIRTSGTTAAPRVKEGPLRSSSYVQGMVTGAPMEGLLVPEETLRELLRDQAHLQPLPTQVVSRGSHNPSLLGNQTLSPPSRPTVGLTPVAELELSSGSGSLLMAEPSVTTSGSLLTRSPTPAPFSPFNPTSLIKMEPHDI
# ETV1, sequence (P50549 whole entry): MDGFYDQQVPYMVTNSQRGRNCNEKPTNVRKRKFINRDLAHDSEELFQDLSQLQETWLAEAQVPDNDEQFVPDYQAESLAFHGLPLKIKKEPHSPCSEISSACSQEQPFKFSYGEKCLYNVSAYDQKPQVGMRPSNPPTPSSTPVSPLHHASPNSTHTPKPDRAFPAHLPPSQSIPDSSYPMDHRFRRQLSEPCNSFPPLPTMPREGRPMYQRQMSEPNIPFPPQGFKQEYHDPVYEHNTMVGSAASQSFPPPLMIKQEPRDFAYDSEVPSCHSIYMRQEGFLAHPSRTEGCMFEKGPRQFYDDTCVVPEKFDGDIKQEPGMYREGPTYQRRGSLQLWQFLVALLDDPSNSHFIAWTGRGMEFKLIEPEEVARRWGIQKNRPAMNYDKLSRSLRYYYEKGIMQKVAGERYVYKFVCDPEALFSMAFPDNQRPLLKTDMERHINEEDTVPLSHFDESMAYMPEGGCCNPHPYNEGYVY
# SPIB, sequence (Q01892 whole entry): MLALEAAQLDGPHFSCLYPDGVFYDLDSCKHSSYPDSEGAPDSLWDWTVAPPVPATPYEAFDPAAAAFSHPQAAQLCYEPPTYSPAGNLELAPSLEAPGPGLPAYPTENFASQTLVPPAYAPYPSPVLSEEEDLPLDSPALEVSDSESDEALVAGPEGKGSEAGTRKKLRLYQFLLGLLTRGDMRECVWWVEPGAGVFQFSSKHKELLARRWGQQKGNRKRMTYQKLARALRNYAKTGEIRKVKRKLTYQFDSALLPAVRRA
# ETV5, sequence (P41161 whole entry): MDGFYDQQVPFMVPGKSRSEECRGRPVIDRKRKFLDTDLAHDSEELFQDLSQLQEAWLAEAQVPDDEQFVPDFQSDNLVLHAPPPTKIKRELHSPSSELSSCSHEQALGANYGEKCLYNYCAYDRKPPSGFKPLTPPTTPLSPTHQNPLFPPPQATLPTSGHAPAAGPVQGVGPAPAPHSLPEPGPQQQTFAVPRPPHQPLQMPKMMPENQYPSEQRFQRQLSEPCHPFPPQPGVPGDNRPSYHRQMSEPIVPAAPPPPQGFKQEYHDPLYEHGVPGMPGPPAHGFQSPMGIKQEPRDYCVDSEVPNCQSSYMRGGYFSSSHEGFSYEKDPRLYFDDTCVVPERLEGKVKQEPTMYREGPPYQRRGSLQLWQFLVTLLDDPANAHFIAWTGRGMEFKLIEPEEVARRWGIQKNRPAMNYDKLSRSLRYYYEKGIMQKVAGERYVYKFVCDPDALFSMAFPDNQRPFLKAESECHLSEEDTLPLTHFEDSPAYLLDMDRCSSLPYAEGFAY
Sequence,binding signal (FLI1),binding signal (ELK1),binding signal (GABPA),binding signal (ERG),binding signal (ELF1),binding signal (EHF),binding signal (SPI1),binding signal (SPIB),binding signal (ELK3),binding signal (FEV),binding signal (ETV5),binding signal (SPIC),binding signal (ELF4),binding signal (ELK4),binding signal (ETV2),binding signal (ELF3),binding signal (ETV1)
GCGGAA,"1.37 fold enrichment (6-mer frequency, TF over GST control)","1.33 fold enrichment (6-mer frequency, TF over GST control)","1.29 fold enrichment (6-mer frequency, TF over GST control)","1.46 fold enrichment (6-mer frequency, TF over GST control)","1.28 fold enrichment (6-mer frequency, TF over GST control)","1.52 fold enrichment (6-mer frequency, TF over GST control)","2.18 fold enrichment (6-mer frequency, TF over GST control)","1.49 fold enrichment (6-mer frequency, TF over GST control)","1.37 fold enrichment (6-mer frequency, TF over GST control)","1.34 fold enrichment (6-mer frequency, TF over GST control)","1.56 fold enrichment (6-mer frequency, TF over GST control)","1.5 fold enrichment (6-mer frequency, TF over GST control)","1.21 fold enrichment (6-mer frequency, TF over GST control)","1.05 fold enrichment (6-mer frequency, TF over GST control)","1.34 fold enrichment (6-mer frequency, TF over GST control)","1.53 fold enrichment (6-mer frequency, TF over GST control)","1.42 fold enrichment (6-mer frequency, TF over GST control)"
CCGTCA,"1.24 fold enrichment (6-mer frequency, TF over GST control)","1.3 fold enrichment (6-mer frequency, TF over GST control)","1.19 fold enrichment (6-mer frequency, TF over GST control)","1.31 fold enrichment (6-mer frequency, TF over GST control)","1.28 fold enrichment (6-mer frequency, TF over GST control)","1.16 fold enrichment (6-mer frequency, TF over GST control)","1.18 fold enrichment (6-mer frequency, TF over GST control)","1.2 fold enrichment (6-mer frequency, TF over GST control)","1.15 fold enrichment (6-mer frequency, TF over GST control)","1.19 fold enrichment (6-mer frequency, TF over GST control)","1.23 fold enrichment (6-mer frequency, TF over GST control)","1.13 fold enrichment (6-mer frequency, TF over GST control)","1.26 fold enrichment (6-mer frequency, TF over GST control)","1.31 fold enrichment (6-mer frequency, TF over GST control)","1.24 fold enrichment (6-mer frequency, TF over GST control)","1.35 fold enrichment (6-mer frequency, TF over GST control)","1.22 fold enrichment (6-mer frequency, TF over GST control)"
